{"source": "paper PMC12135187", "about": "“A role for pH dynamics regulating transcription factor DNA-binding selectivity”", "note": "In all, about 1,100 sequences were measured (“relative enrichment”: median about 0.38, highest 2% from about 0.66 on). The sample as a whole holds a higher share of the highest values than the screen did.", "data": [{"biological_target": "T1, FOXC2 DBD WT (UniProt Q99958 72-172)", "T1 sequence": "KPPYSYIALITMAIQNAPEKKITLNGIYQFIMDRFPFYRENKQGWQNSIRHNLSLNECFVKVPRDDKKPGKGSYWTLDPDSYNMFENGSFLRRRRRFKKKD", "test": "SELEX-seq (GST pull-down, four rounds, 16-nt random library); pH 7.0; 20 mM HEPES, 140 mM KCl, 0.05 mM TCEP-HCl, pH 7.0, room temperature, 30 min; 2.5 uM GST-FOXC2 DBD, 0.25 uM DNA library; high values mean tight binding", "settings": "protein: recombinant; tags: N-terminal GST (pGEX-6P-2); dsDNA, one strand shown", "outline": "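GST-tagged FOXC2 DNA-binding domain (E. coli-expressed, glutathione-purified) was incubated with a DNA library carrying a 16 bp randomized region, at 0.25 μM DNA and 2.5 μM protein, for 30 min at RT in 20 mM HEPES, 140 mM KCl, 0.05 mM TCEP–HCl, pH 7. Complexes were captured on glutathione Sepharose beads, washed, heat-eluted and PCR-amplified over four rounds. Initial and selected libraries were Illumina MiniSeq sequenced. Relative enrichment came from the Bioconductor SELEX R package.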", "units": {"binding signal": "relative enrichment"}, "values": [{"sequence": "TGGTAA", "binding signal": 0.428}, {"sequence": "CTTAAG", "binding signal": 0.341}, {"sequence": "AAATGG", "binding signal": 0.353}, {"sequence": "AACGAA", "binding signal": 0.281}, {"sequence": "ACACGA", "binding signal": 0.377}, {"sequence": "CAATGG", "binding signal": 0.433}, {"sequence": "CATCCC", "binding signal": 0.704}, {"sequence": "CAATAA", "binding signal": 0.513}, {"sequence": "ACCTTA", "binding signal": 0.322}, {"sequence": "ATGTTA", "binding signal": 0.428}, {"sequence": "AAACCC", "binding signal": 0.354}, {"sequence": "ATATGC", "binding signal": 0.286}, {"sequence": "CAAATA", "binding signal": 0.707}, {"sequence": "CATCGT", "binding signal": 0.553}, {"sequence": "AATTAG", "binding signal": 0.241}, {"sequence": "ATAGAA", "binding signal": 0.4}, {"sequence": "CAATTC", "binding signal": 0.306}, {"sequence": "ATCTAG", "binding signal": 0.559}, {"sequence": "ACTACA", "binding signal": 0.297}, {"sequence": "TCCAAA", "binding signal": 0.348}, {"sequence": "CTCTTC", "binding signal": 0.799}, {"sequence": "ACCCAT", "binding signal": 0.43}, {"sequence": "ATCAAT", "binding signal": 0.463}, {"sequence": "CATCTC", "binding signal": 0.642}, {"sequence": "TCTTCT", "binding signal": 0.66}, {"sequence": "AAACCG", "binding signal": 0.336}, {"sequence": "TCATCT", "binding signal": 0.546}, {"sequence": "CCTCTA", "binding signal": 0.483}, {"sequence": "ATTAGG", "binding signal": 0.356}, {"sequence": "ACATTA", "binding signal": 0.277}, {"sequence": "ATCTTG", "binding signal": 0.318}, {"sequence": "ATAAAA", "binding signal": 0.231}, {"sequence": "AGGTTG", "binding signal": 0.313}, {"sequence": "AATAAA", "binding signal": 0.839}, {"sequence": "TCTAAC", "binding signal": 0.304}, {"sequence": "AAAGAT", "binding signal": 0.356}, {"sequence": "GATAAA", "binding signal": 0.326}, {"sequence": "GATCTA", "binding signal": 0.537}, {"sequence": "TTACAA", "binding signal": 0.36}, {"sequence": "ACGACT", "binding signal": 0.561}, {"sequence": "AGCGTA", "binding signal": 0.542}, {"sequence": "ATCTTC", "binding signal": 0.665}, {"sequence": "TGTCAA", "binding signal": 0.457}, {"sequence": "CTACAA", "binding signal": 0.352}, {"sequence": "AACTCA", "binding signal": 0.249}, {"sequence": "GTCTTA", "binding signal": 0.348}, {"sequence": "CTATCA", "binding signal": 0.419}, {"sequence": "GACACA", "binding signal": 0.296}, {"sequence": "AATTCC", "binding signal": 0.366}, {"sequence": "GCTCAA", "binding signal": 0.305}, {"sequence": "ACCCTT", "binding signal": 0.488}, {"sequence": "CAATGC", "binding signal": 0.376}, {"sequence": "AATGAT", "binding signal": 0.314}, {"sequence": "GATCTT", "binding signal": 0.497}, {"sequence": "CACCTG", "binding signal": 0.535}, {"sequence": "CCATTA", "binding signal": 0.286}, {"sequence": "CAACGC", "binding signal": 0.322}, {"sequence": "CTGTTA", "binding signal": 0.238}, {"sequence": "CACTTA", "binding signal": 0.321}, {"sequence": "TAGTCA", "binding signal": 0.442}, {"sequence": "AACGTT", "binding signal": 0.324}, {"sequence": "AATACT", "binding signal": 0.328}, {"sequence": "CTTATC", "binding signal": 0.378}, {"sequence": "ATAAGG", "binding signal": 0.316}, {"sequence": "AAGCTC", "binding signal": 0.44}, {"sequence": "ACATGT", "binding signal": 0.276}, {"sequence": "AGTCAT", "binding signal": 0.491}, {"sequence": "ACTTGA", "binding signal": 0.341}, {"sequence": "AATCGT", "binding signal": 0.337}, {"sequence": "AGTCTA", "binding signal": 0.54}, {"sequence": "ACTTCC", "binding signal": 0.677}, {"sequence": "CCGTTG", "binding signal": 0.343}, {"sequence": "ACATCG", "binding signal": 0.521}, {"sequence": "ATATTA", "binding signal": 0.266}, {"sequence": "TATACA", "binding signal": 0.505}, {"sequence": "ACTTGC", "binding signal": 0.489}, {"sequence": "ACACGT", "binding signal": 0.335}, {"sequence": "ACAAGA", "binding signal": 0.322}, {"sequence": "CTCATT", "binding signal": 0.311}, {"sequence": "CCTGTG", "binding signal": 0.491}, {"sequence": "ACACGG", "binding signal": 0.442}, {"sequence": "AAAGCA", "binding signal": 0.341}, {"sequence": "GGTTTA", "binding signal": 0.395}, {"sequence": "CATAAC", "binding signal": 0.226}, {"sequence": "TAGACA", "binding signal": 0.44}, {"sequence": "TCTCTA", "binding signal": 0.45}, {"sequence": "CCACTG", "binding signal": 0.649}, {"sequence": "ACGAAA", "binding signal": 0.388}, {"sequence": "AATCGC", "binding signal": 0.406}, {"sequence": "GTTCGT", "binding signal": 0.328}, {"sequence": "AGCCTA", "binding signal": 0.371}, {"sequence": "CATCCA", "binding signal": 0.528}, {"sequence": "TACCCA", "binding signal": 0.526}, {"sequence": "CACGTA", "binding signal": 0.469}, {"sequence": "ACTCGT", "binding signal": 0.431}, {"sequence": "ATGCTA", "binding signal": 0.343}, {"sequence": "AAAACA", "binding signal": 0.264}, {"sequence": "TTCACT", "binding signal": 0.426}, {"sequence": "TTCTCT", "binding signal": 0.453}, {"sequence": "CCCTGT", "binding signal": 0.366}, {"sequence": "ATCTTA", "binding signal": 0.332}, {"sequence": "CCCATT", "binding signal": 0.378}, {"sequence": "ATAAGC", "binding signal": 0.803}, {"sequence": "ACTTCT", "binding signal": 0.502}, {"sequence": "TACTTC", "binding signal": 0.678}, {"sequence": "ATTAAA", "binding signal": 0.406}, {"sequence": "CTCTTG", "binding signal": 0.394}, {"sequence": "ATAGTC", "binding signal": 0.461}]}]}
